According to the supplement of paper PMC10849652:
Of roughly 8,800 targets only a part is listed; those with a hit were picked by preference. About 0.5% of all pairs of compound and target were hits.

compound: CS(=O)(=O)CCNCc1ccc(-c2ccc3ncnc(Nc4ccc(OCc5cccc(F)c5)c(Cl)c4)c3c2)o1 [lapatinib]; test: log2 fold change, soluble protein after heating vs DMSO (PISA); higher = thermal stabilisation; K562 lysate, 10 uM; active = over 0.2 and 3.5 SD of the protein, either way, in both replicates (recomputed)
How it was run: (§1)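 Quantification was by TMTpro 16plex LC-MS/MS with equalised channel sums, applied to the supernatant after 21,000xg for 90 min. Samples were crude K562 extract at 1 mg/mL protein in PBS pH 7.4 with 1 mM MgCl2, treated with 10 μM compound for 30 min, heated for 3 min across 48°C-58°C, pooled and brought to 0.5% NP-40 at 4°C. Values are log-two fold changes in thermal stability relative to solvent controls, from duplicates.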

UniProt Q96JB5, sequence (Q96JB5 whole entry, looked up): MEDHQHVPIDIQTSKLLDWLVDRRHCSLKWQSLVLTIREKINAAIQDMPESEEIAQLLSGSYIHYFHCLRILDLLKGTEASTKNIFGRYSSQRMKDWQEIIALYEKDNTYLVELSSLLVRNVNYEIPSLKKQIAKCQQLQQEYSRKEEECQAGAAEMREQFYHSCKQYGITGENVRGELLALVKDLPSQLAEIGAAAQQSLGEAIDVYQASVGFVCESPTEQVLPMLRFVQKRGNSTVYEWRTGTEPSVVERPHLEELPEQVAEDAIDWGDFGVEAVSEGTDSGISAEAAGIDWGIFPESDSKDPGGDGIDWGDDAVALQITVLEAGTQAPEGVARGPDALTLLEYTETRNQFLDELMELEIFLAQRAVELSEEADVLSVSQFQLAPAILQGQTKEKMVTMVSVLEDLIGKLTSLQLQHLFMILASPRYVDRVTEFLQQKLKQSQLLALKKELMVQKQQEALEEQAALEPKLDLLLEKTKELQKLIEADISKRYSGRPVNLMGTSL
UniProt Q9HD20, sequence (Q9HD20 whole entry, looked up): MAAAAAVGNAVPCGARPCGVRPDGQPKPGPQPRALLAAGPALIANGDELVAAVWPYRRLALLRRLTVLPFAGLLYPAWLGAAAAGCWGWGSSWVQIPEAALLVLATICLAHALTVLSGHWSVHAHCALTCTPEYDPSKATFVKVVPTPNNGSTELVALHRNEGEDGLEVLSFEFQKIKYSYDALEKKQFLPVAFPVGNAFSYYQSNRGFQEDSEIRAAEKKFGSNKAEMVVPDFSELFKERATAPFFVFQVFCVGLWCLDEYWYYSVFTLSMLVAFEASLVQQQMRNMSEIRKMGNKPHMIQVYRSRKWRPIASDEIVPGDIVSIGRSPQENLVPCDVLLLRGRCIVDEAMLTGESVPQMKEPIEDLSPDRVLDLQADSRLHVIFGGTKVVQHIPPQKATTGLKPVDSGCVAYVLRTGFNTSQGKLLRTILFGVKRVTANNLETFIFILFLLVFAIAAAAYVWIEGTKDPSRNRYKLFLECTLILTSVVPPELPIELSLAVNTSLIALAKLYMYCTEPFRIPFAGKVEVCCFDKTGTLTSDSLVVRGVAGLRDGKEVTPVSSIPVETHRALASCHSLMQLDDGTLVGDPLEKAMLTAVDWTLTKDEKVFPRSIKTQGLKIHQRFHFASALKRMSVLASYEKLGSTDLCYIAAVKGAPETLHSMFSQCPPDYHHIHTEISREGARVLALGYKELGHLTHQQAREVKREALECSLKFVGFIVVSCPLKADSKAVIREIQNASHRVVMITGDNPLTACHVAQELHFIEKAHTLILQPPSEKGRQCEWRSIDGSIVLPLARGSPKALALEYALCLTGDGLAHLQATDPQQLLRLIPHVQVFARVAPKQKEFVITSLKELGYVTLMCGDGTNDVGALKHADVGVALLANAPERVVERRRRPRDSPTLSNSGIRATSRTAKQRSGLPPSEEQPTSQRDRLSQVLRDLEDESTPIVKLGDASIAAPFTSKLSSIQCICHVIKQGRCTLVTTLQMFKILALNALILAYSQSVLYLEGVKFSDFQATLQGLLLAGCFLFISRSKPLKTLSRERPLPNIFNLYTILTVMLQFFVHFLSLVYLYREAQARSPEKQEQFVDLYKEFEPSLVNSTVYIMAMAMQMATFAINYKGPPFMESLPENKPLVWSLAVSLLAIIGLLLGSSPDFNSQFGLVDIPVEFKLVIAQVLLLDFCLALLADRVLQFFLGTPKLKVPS
UniProt Q13042, sequence (Q13042 whole entry, looked up): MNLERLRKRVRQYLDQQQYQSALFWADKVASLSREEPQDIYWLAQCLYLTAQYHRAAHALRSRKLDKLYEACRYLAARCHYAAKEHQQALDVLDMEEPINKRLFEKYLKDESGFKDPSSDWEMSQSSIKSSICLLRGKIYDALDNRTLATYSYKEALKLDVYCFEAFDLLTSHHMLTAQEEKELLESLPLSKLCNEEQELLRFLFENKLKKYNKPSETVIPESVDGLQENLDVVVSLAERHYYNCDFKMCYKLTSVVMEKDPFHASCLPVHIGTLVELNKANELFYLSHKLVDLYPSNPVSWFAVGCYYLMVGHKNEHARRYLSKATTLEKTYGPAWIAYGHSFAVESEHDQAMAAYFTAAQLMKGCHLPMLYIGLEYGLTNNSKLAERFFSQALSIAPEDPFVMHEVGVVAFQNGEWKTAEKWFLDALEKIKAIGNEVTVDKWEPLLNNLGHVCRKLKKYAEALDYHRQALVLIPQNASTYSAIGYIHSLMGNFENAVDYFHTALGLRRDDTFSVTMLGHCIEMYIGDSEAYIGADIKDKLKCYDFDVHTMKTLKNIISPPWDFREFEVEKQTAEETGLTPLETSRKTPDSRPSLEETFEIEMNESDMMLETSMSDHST
UniProt Q14012, sequence (Q14012 whole entry, looked up): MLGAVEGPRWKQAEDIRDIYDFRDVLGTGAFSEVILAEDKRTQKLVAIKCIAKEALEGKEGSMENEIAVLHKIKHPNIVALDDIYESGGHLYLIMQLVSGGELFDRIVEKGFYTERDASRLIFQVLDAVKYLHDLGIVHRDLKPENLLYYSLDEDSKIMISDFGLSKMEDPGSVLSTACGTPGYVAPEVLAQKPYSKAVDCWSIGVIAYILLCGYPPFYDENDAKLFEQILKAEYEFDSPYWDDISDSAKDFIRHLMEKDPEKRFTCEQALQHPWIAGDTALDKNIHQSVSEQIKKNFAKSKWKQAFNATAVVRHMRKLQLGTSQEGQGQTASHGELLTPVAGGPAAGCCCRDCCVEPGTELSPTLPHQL
UniProt P24863, sequence (P24863 whole entry, looked up): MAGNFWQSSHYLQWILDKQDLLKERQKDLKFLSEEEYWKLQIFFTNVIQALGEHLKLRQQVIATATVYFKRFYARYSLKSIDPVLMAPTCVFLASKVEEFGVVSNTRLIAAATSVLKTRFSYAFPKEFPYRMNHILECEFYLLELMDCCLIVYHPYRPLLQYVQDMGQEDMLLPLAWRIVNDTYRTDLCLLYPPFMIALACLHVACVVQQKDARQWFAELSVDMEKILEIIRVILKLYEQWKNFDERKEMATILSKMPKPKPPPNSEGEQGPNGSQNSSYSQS
UniProt P49589, sequence (P49589 whole entry, looked up): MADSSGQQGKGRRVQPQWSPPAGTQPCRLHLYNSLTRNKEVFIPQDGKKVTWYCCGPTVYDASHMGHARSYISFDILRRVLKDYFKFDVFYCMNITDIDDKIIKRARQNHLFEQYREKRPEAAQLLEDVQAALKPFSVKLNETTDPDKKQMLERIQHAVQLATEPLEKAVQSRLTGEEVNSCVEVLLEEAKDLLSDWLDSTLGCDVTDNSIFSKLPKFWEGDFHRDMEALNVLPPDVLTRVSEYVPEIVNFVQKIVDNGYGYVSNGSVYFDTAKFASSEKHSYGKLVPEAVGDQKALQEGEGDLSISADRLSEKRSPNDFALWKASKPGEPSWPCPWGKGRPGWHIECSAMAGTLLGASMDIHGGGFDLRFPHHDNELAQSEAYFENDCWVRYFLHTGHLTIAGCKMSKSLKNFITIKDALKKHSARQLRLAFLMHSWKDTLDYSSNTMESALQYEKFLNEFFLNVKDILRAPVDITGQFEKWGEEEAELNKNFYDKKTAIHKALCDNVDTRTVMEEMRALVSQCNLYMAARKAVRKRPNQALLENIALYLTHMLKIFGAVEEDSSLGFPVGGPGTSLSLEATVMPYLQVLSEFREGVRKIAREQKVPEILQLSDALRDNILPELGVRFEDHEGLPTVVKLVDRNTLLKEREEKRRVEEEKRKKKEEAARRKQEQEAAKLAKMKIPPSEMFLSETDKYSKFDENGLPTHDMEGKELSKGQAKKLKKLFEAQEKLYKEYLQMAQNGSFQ
UniProt Q8N163, sequence (Q8N163 whole entry, looked up): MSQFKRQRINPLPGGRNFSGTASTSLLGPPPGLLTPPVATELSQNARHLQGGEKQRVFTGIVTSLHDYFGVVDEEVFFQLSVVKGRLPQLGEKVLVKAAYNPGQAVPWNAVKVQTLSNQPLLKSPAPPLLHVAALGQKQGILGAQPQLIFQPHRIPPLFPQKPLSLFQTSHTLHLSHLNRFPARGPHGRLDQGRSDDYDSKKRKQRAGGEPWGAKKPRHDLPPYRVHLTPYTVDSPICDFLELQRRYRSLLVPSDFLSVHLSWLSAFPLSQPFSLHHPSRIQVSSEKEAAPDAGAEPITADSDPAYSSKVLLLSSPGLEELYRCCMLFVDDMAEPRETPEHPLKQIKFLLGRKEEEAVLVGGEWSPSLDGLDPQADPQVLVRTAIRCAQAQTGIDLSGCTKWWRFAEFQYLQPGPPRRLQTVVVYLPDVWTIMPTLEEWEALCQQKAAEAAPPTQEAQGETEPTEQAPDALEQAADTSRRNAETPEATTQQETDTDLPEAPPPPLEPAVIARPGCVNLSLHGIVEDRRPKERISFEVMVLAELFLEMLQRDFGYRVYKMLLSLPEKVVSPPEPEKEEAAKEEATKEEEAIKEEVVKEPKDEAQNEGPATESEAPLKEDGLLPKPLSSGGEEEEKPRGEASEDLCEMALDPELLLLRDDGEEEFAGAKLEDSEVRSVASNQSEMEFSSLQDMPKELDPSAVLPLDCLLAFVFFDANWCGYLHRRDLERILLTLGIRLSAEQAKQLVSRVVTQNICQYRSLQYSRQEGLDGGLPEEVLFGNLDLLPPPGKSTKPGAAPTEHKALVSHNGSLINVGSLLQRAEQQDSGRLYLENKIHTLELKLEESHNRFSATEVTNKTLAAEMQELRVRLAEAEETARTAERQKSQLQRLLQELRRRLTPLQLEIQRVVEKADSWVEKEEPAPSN
UniProt P04632, sequence (P04632 whole entry, looked up): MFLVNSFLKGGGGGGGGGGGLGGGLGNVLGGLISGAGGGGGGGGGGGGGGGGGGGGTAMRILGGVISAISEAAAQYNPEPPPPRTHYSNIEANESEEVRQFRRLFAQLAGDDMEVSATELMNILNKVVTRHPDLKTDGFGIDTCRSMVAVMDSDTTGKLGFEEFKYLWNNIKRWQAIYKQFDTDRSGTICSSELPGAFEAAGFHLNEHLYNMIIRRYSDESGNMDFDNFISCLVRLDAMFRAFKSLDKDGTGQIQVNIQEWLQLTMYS

Row | Target | log2 fold change
1 | CCAR2 (UniProt Q8N163) | 0.002 (inactive)
2 | CDK1 (UniProt P06493) | -0.012 (inactive)
3 | ATE1 isoform 2 (UniProt O95260) | 0.021 (inactive)
4 | CCDC22 (UniProt O60826) | -0.002 (inactive)
5 | ATXN2 (UniProt F8WB05) | 0.06 (inactive)
6 | CHAF1A (UniProt Q13111) | 0.014 (inactive)
7 | C2CD5 isoform 3 (UniProt Q86YS7) | -0.031 (inactive)
8 | CARNMT1 (UniProt Q8N4J0) | 0.01 (inactive)
9 | CCNC (UniProt P24863) | -0.108 (inactive)
10 | BCR (UniProt P11274) | -0.02 (inactive)
11 | CDC16 (UniProt Q13042) | 0.016 (inactive)
12 | CHCHD4 isoform 2 (UniProt Q8N4Q1) | 0.045 (inactive)
13 | BTAF1 (UniProt O14981) | 0.015 (inactive)
14 | CEP120 (UniProt Q8N960) | -0.076 (inactive)
15 | CHD4 isoform 2 (UniProt Q14839) | 0.003 (inactive)
16 | ATP11A (UniProt P98196) | -0.118 (inactive)
17 | BRD3 (UniProt Q15059) | 0.014 (inactive)
18 | ATG4B (UniProt Q9Y4P1) | 0.012 (inactive)
19 | BORCS5 (UniProt Q969J3) | 0.015 (inactive)
20 | CCPG1 isoform 5 (UniProt Q9ULG6) | 0.114 (inactive)

Row | Target | log2 fold change
21 | ATP13A1 (UniProt Q9HD20) | -0.115 (inactive)
22 | BUB1B isoform 3 (UniProt O60566) | 0.009 (inactive)
23 | CDK5 (UniProt Q00535) | -0.094 (inactive)
24 | CDAN1 (UniProt Q8IWY9) | 0.009 (inactive)
25 | CCNB1 (UniProt P14635) | -0.029 (inactive)
26 | CDC7 (UniProt O00311) | 0.112 (inactive)
27 | CCDC186 (UniProt Q7Z3E2) | -0.056 (inactive)
28 | ATG13 isoform 2 (UniProt O75143) | 0.018 (inactive)
29 | CCDC32 isoform 2 (UniProt Q9BV29) | 0.04 (inactive)
30 | CAPNS1 (UniProt P04632) | 0.064 (inactive)
31 | CDK5RAP3 isoform 4 (UniProt Q96JB5) | -0.013 (inactive)
32 | CAMK1 (UniProt Q14012) | -0.037 (inactive)
33 | CDS2 (UniProt O95674) | 0.02 (inactive)
34 | CALB2 (UniProt P22676) | 0.009 (inactive)
35 | BCKDK (UniProt O14874) | -0.056 (inactive)
36 | CARS isoform 3 (UniProt P49589) | -0.006 (inactive)
37 | CCNK isoform 4 (UniProt O75909) | 0.001 (inactive)
38 | CARD11 (UniProt Q9BXL7) | 0.001 (inactive)
39 | CANX isoform 2 (UniProt P27824) | 0.018 (inactive)
40 | BNIP1 (UniProt Q12981) | -0.007 (inactive)

compound: CS(=O)(=O)N1CCN(Cc2cc3nc(-c4cccc5[nH]ncc45)nc(N4CCOCC4)c3s2)CC1 [pictilisib]; test: as above
How it was run: as §1

Row | Target | log2 fold change
41 | CCAR2 (UniProt Q8N163) | -0.061 (inactive)
42 | CDK1 (UniProt P06493) | -0.021 (inactive)
43 | ATE1 isoform 2 (UniProt O95260) | -0.058 (inactive)
44 | CCDC22 (UniProt O60826) | -0.017 (inactive)
45 | ATXN2 (UniProt F8WB05) | 0.005 (inactive)
46 | CHAF1A (UniProt Q13111) | 0.063 (inactive)
47 | C2CD5 isoform 3 (UniProt Q86YS7) | -0.029 (inactive)
48 | CARNMT1 (UniProt Q8N4J0) | -0.029 (inactive)
49 | CCNC (UniProt P24863) | 0.036 (inactive)
50 | BCR (UniProt P11274) | -0.032 (inactive)
51 | CDC16 (UniProt Q13042) | 0 (inactive)
52 | CHCHD4 isoform 2 (UniProt Q8N4Q1) | 0.092 (inactive)
53 | BTAF1 (UniProt O14981) | -0.043 (inactive)
54 | CEP120 (UniProt Q8N960) | -0.007 (inactive)
55 | CHD4 isoform 2 (UniProt Q14839) | -0.004 (inactive)
56 | ATP11A (UniProt P98196) | -0.087 (inactive)
57 | BRD3 (UniProt Q15059) | 0.004 (inactive)
58 | ATG4B (UniProt Q9Y4P1) | -0.042 (inactive)
59 | BORCS5 (UniProt Q969J3) | 0.096 (inactive)
60 | CCPG1 isoform 5 (UniProt Q9ULG6) | -0.038 (inactive)

Row | Target | log2 fold change
61 | ATP13A1 (UniProt Q9HD20) | -0.011 (inactive)
62 | BUB1B isoform 3 (UniProt O60566) | -0.038 (inactive)
63 | CDK5 (UniProt Q00535) | 0.095 (inactive)
64 | CDAN1 (UniProt Q8IWY9) | -0.05 (inactive)
65 | CCNB1 (UniProt P14635) | -0.01 (inactive)
66 | CDC7 (UniProt O00311) | -0.067 (inactive)
67 | CCDC186 (UniProt Q7Z3E2) | -0.004 (inactive)
68 | ATG13 isoform 2 (UniProt O75143) | 0.014 (inactive)
69 | CCDC32 isoform 2 (UniProt Q9BV29) | 0.02 (inactive)
70 | CAPNS1 (UniProt P04632) | 0.024 (inactive)
71 | CDK5RAP3 isoform 4 (UniProt Q96JB5) | -0.028 (inactive)
72 | CAMK1 (UniProt Q14012) | -0.058 (inactive)
73 | CDS2 (UniProt O95674) | -0.007 (inactive)
74 | CALB2 (UniProt P22676) | -0.07 (inactive)
75 | BCKDK (UniProt O14874) | -0.028 (inactive)
76 | CARS isoform 3 (UniProt P49589) | -0.006 (inactive)
77 | CCNK isoform 4 (UniProt O75909) | 0.013 (inactive)
78 | CARD11 (UniProt Q9BXL7) | -0.287 (active)
79 | CANX isoform 2 (UniProt P27824) | 0.037 (inactive)
80 | BNIP1 (UniProt Q12981) | 0.018 (inactive)
